The nature of the test: LNCaP cell loss by flow event count, confirmation, cytotoxicity control for prostate differentiation activator project, single point (AID 1076).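 Also: counts scatter-gated live cells after medium removal discards detached dead cells.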 The note with it: flow cytometry event count, 4 d, stronger effect = lower value.

Activity calls are given as the source filed them.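 The calls were made as follows: active = cell event count below 40, meaning activity score above 60 where score is 100 minus count; inactive = the rest.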

On to `CC(C)(C)OC(=O)N1CCC(C(=O)N2CCCCCC2)CC1`, for which the cell event count reads like this: (at 100 µM) 223 (inactive); (event count, at 10 µM) 123.

Take `O=C(Nc1ccc2oc(Cc3ccc(Cl)cc3)nc2c1)c1cccnc1`: the cell event count is 17 (inactive) (at 100 µM) and 96 (event count, at 10 µM).

On to `Cn1cc(CNC(=O)C2c3ccccc3Oc3ccccc32)cn1`, for which the cell event count by setting is: (at 100 µM) 465 (inactive); (event count, at 10 µM) 217.

Take `c1ccc(CSc2nnc(-c3cccs3)n2Cc2ccco2)cc1`: the cell event count (at 100 µM) was 55 (inactive) and the cell event count (event count, at 10 µM) stood at 122.

Turning to `O=C(Cc1coc(-c2ccc(F)cc2)n1)N1CCOCC1`, the cell event count is 217 (inactive) (at 100 µM) and 71.5 (event count, at 10 µM).

With `CCOc1cccc2cc(-c3cn4cc(C)ccc4n3)c(=O)oc12`, the cell event count reads like this: (at 100 µM) 267 (inactive); (event count, at 10 µM) 300.

Consider `Cc1ccccc1-c1nc(CN2CCC(C(=O)NCCCN3CC(C)CC(C)C3)CC2)c(C)o1` (configuration not stated), for which the cell event count reads like this: (at 100 µM) 11 (inactive); (event count, at 10 µM) 102.

With `CC1(C)CC(=O)c2cc(OCC(=O)NCCCN3CCN(c4ccccc4F)CC3)ccc2O1`, the cell event count runs as follows: (at 100 µM) 11 (inactive); (event count, at 10 µM) 141.

As to `CN(CCNC(=O)C1CC(=O)N(c2ccc(F)c(Cl)c2)C1)Cc1ccccc1` (configuration not stated), the cell event count reads like this: (at 100 µM) 79 (inactive); (event count, at 10 µM) 202.

In the case of `O=C(CSc1c[nH]c2ccccc12)N1CCOCC1`, the cell event count runs as follows: (at 100 µM) 297 (inactive); (event count, at 10 µM) 149.

Consider `CCCCOC(=O)CSc1nc2c(cc1C#N)C(=O)CC(C)(C)C2`, for which the cell event count (at 100 µM) is 203 (inactive) and the cell event count (event count, at 10 µM) came to 194.

Take `Cn1c(=O)[nH]c(=O)c2c1nc(Br)n2CCCSc1nc2ccccc2o1`: the cell event count runs as follows: (at 100 µM) 8 (inactive); (event count, at 10 µM) 96.

As to `CCc1ccc(-c2nc(CN3CCC(C(=O)NCc4ccc(F)cc4)CC3)c(C)o2)cc1`, the cell event count (at 100 µM) was 1 (active) and the cell event count (event count, at 10 µM) stood at 62.5.

For `OCc1nc2ccccc2n1CCCOc1ccccc1`, the cell event count reads like this: (at 100 µM) 178 (inactive); (event count, at 10 µM) 156.

Turning to `CCN(CCCNS(=O)(=O)c1ccc2c(c1)oc(=O)n2C)c1cccc(C)c1`, the cell event count is 27 (inactive) (at 100 µM) and 151 (event count, at 10 µM).

In the case of `N=c1n(CCO)c2ccccc2n1CCOc1ccc(Cl)cc1Cl`, the cell event count is 18 (inactive) (at 100 µM) and 272 (event count, at 10 µM).

Regarding `O=C(CN1CCC(n2nnc3cc(F)ccc32)CC1)Nc1ccc2c(c1)CCC2`, the cell event count runs as follows: (at 100 µM) 210 (inactive); (event count, at 10 µM) 466.

For `O=C(NCCCN1CCN(c2cccc(Cl)c2)CC1)c1cccc(N2CCCC2=O)c1`, the cell event count (at 100 µM) was 222 (inactive) and the cell event count (event count, at 10 µM) came to 176.

As for `COc1ccc(N2CCN(CCCNC(=O)C3CCCN(S(=O)(=O)c4cnc[nH]4)C3)CC2)cc1` (configuration not stated), the cell event count is, setting by setting: (at 100 µM) 31 (inactive); (event count, at 10 µM) 92.5.

On to `CCCCOc1ccccc1NC(=O)Cn1c(-c2nonc2N)nc2ccccc21`, for which the cell event count is, setting by setting: (at 100 µM) 99 (inactive); (event count, at 10 µM) 86.5.

As for `COc1ccc(N2CCN(CCCNC(=O)c3cc4sccc4n3C)CC2)cc1`, the cell event count was 161 (inactive) (at 100 µM) and 251 (event count, at 10 µM).

For `Cn1c(=O)cc(SCC(=O)NCCCN2CCN(c3ccc(F)cc3)CC2)c2ccccc21`, the cell event count is 30 (inactive) (at 100 µM) and 211 (event count, at 10 µM).

With `O=c1cc(N2CCc3ccccc3C2)[nH]c(=O)n1C1CCCCC1`, the cell event count is, setting by setting: (at 100 µM) 143 (inactive); (event count, at 10 µM) 76.5.

For the compound `Cc1cc(C)c2c(=O)n(CC(=O)NCCCN3CCN(c4ccccc4F)CC3)sc2n1`, the cell event count reads like this: (at 100 µM) 15 (inactive); (event count, at 10 µM) 216.

Take `CCOC(=O)C1=C(C)Nc2nc(SC)nn2C1c1ccc(C(=O)OC)cc1` (configuration not stated): the cell event count runs as follows: (at 100 µM) 326 (inactive); (event count, at 10 µM) 178.

For `CCOC(=O)N1CCN(C(=O)CN(c2cccc(C(F)(F)F)c2)S(=O)(=O)c2ccccc2)CC1`, the cell event count (at 100 µM) is 137 (inactive) and the cell event count (event count, at 10 µM) is 395.

Turning to `CCOc1ccccc1NC(=O)c1nc[nH]c1C(=O)Nc1ccccc1OCC`, the cell event count runs as follows: (at 100 µM) 20 (inactive); (event count, at 10 µM) 248.

With `Cc1oc(-c2ccccc2F)nc1CN1CCC(C(=O)NCc2ccco2)CC1`, the cell event count is, setting by setting: (at 100 µM) 330 (inactive); (event count, at 10 µM) 278.

With `CCCN(CCC)CCNC(=O)C1CCN(Cc2nc(-c3ccc(Cl)cc3)oc2C)CC1`, the cell event count by setting is: (at 100 µM) 55 (inactive); (event count, at 10 µM) 120.

As to `O=C(Cn1ccc2ccccc2c1=O)NCCC(=O)N1CCN(c2cccc(C(F)(F)F)c2)CC1`, the cell event count was 232 (inactive) (at 100 µM) and 258 (event count, at 10 µM).

On to `CCOC(=O)c1sc2ncnc(N3CCN(c4ccc(OC)cc4)CC3)c2c1C`, for which the cell event count by setting is: (at 100 µM) 16 (inactive); (event count, at 10 µM) 76.5.

For the compound `COc1ccc(Cl)c(N2CCN(CCCNC(=O)Nc3ccc(C)cc3)CC2)c1`, the cell event count is, setting by setting: (at 100 µM) 19 (inactive); (event count, at 10 µM) 128.

With `CCc1ccc(-c2nc(CN3CCC(C(=O)NCCc4ccc(OC)c(OC)c4)CC3)c(C)o2)cc1`, the cell event count by setting is: (at 100 µM) 17 (inactive); (event count, at 10 µM) 204.

As to `O=C(NCc1ccc(Cl)cc1)c1noc2c1CCCC2`, the cell event count reads like this: (at 100 µM) 311 (inactive); (event count, at 10 µM) 380.

As for `COc1ccc(-c2ccc(-c3noc(-c4ccccc4)n3)c(OC)n2)cc1`, the cell event count reads like this: (at 100 µM) 30 (active); (event count, at 10 µM) 32.

Regarding `COCCNC(=O)CC(NS(=O)(=O)c1ccc(NC(C)=O)cc1)C(C)C` (configuration not stated), the cell event count is, setting by setting: (at 100 µM) 79 (inactive); (event count, at 10 µM) 62.

On to `Cc1oc(-c2ccccc2F)nc1CN1CCC(C(=O)NC2CCCCCCC2)CC1`, for which the cell event count runs as follows: (at 100 µM) 6 (inactive); (event count, at 10 µM) 90.

Turning to `Cc1oc(-c2cccc(Cl)c2)nc1CN1CCC(C(=O)NCc2ccco2)CC1`, the cell event count by setting is: (at 100 µM) 100 (inactive); (event count, at 10 µM) 189.

For `N=c1c(C(=O)NC2CCCC2)cc2c(=O)n3ccccc3nc2n1C1CCCC1`, the cell event count (at 100 µM) is 12 (active) and the cell event count (event count, at 10 µM) is 55.

In the case of `CCc1ccc(-c2nc(CN3CCC(C(=O)NCCN(CC)c4ccccc4)CC3)c(C)o2)cc1`, the cell event count reads like this: (at 100 µM) 6 (inactive); (event count, at 10 µM) 150.

As for `CCN1CCCC1CNC(=O)c1cc2c(-c3ccc(Cl)cc3)nn(C)c2s1` (configuration not stated), the cell event count (at 100 µM) was 14 (inactive) and the cell event count (event count, at 10 µM) worked out at 88.5.

Values taken from PubChem BioAssay AID1076 (NMMLSC, 2008).
